Cycloheximide cs = counter-screen hit for Shiga toxin inhibitors, cycloheximide; cell reporter, cycloheximide protein synthesis inhibition counterscreen; max response, %; 300,000 tested, 12% active; AID 2314; in the data active means max response mostly above about 13%, no sharp cut-off; inactive means mostly below about 14%; further: read at 38.3 µM for the half of the compounds with a filed dose; 0% is about no effect
HCV inhibitor = blocks hepatitis C virus | Huh7.5.1 HCVcc-Cre infection, luciferase reporter, 44 h | 340,000 tested, 3.4% active | Potency, µM (top dose mostly 41.8 µM), for the others: top-dose activity change, negative = inhibition, usual class: inhibitors; further: potency means the concentration at half of the fitted maximal effect; on the % scale 0 is the no-effect control and ±100 the full control effect
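Cells seeded at 1,000/well and cultured 4 h, then compounds added followed by HCVcc-Cre virus (~0.5 moi). After 44 h further culture, luciferase substrate was added, plates held 15 min at room temperature, and luminescence read for 15 sec.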
Pf growth 48h = inhibits P. falciparum growth in the first generation, 48 h; Potency, µM (series often up to 28.7 µM), inactives show at the highest dose activity change, negative = inhibition, actives largely listed as inhibitors; 310,000 tested, 5.9% active; P. falciparum luciferase growth in erythrocytes, 48 h; further: potency means the concentration at half of the fitted maximal effect; on the % scale 0 is the no-effect control and ±100 the full control effect
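Cell-based growth assay: transgenic P. falciparum expressing firefly luciferase, cultured in red cells within RPMI 1640 containing 0.5% w/v Albumax, 24 mM bicarbonate and gentamycin. A drop in luciferase activity indicates inhibition.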
AMA1 RON2 block = disrupts binding of P. falciparum AMA1 to RON2 | AlphaScreen AMA1-biotinylated RON2 peptide binding | Potency, µM (highest dose often 58.2 µM), for the others: top-dose activity change, negative = inhibition, actives largely listed as inhibitors | AID 720542 | 360,000 tested, 0.2% active;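 further: potency means the concentration at half of the fitted maximal effect; 0% = vehicle wells and -100% = peptide control; nearly all actives have a fitted effect of over 45% in size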
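AMA1 (3D7) with his tag at 25 nM final met compounds first, then biotinylated RON2 peptide at 25 nM; detection used donor plus acceptor beads, 10 µg/mL apiece, read by AlphaScreen after 30 min at room temperature.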
Shiga inhibitor = Shiga toxin inhibition | Vero cells, Shiga toxin protein synthesis inhibition reporter | inhibition, % at 38.7 µM | 290,000 tested, 9.2% active; in the data active means inhibition mostly above about 28%, no sharp cut-off; inactive means mostly below about 43%; further: 0% is about no effect
Pf growth 96h = P. falciparum growth inhibition at 96 hour, primary screen for plastid delayed-death inhibitors | P. falciparum luciferase reporter growth, 96 h | Potency, µM (doses to about 28.7 µM), for inactives: top-dose activity change, negative = inhibition, hits mostly inhibitors | 320,000 tested, 6.9% active | AID 504834; further: potency means the concentration at half of the fitted maximal effect; on the % scale 0 is the no-effect control and ±100 the full control effect
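Two-generation exposure (96 h) targets delayed-death phenotype. Reporter parasites carrying integrated firefly luciferase, in red cells at 2% hematocrit and 0.05% parasitemia final, kept at 37 C, 5% CO2; luminescence loss indicates inhibition.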
* hit, by the source's call; i = inactive; ? = inconclusive; . = no result shown; + = active, no number; [ ] = dose if it differs, or a comment. Sampled rows, rich in hits. Any-hit rate of the full collection: about 21%. Unless noted, the call rests on the fitted dose curve; in most records, active means well fitted curve in the direction sought with a large enough effect; inconclusive means small, poorly fitted or top-dose-only effect, or another doubt; inactive means no such curve, though single readings can be large; an effect the other way counts as inactive or inconclusive.

SMILES	Cycloheximide cs	HCV inhibitor	Pf growth 48h	AMA1 RON2 block	Shiga inhibitor	Pf growth 96h
CCCC(O)(c1ccc(CC)cc1)C(CN1CCOCC1)c1ccccc1 (centres undefined)	-6	-49%	0.93µM*	-7%	-5	0%
NC(=O)c1ccc(=O)n(Cc2ccc(Cl)cc2Cl)c1	-1	2%	-7%[0.00184 µM]	-2%	5	30%
COc1ccccc1Nc1nc(N)nc(CSc2nncn2C)n1	1	?	.	-3%	-30	15%
OC[C@@H]1CN(Cc2ccc3c(c2)OCO3)C[C@H](n2cnc3c(NCc4ccc(F)cc4)ncnc32)O1	.	.	.	2%	.	.
Cc1cc(Br)c(NC(=O)COC(=O)CC2CC3CCC2C3)c(Br)c1 (centres undefined)	.	4%	.	0%	.	.
CC1(C)NC(=O)N(CCC(=O)Nc2cc(C(F)(F)F)ccc2Cl)C1=O	.	1%	.	0%	.	.
COC(=O)c1ccc(C2c3[nH]c4ccccc4c3C[C@H]3C(=O)N(C)CC(=O)N23)cc1 (some centres undefined)	-4	7%	?	-18%	-4	?
C=CCn1c(COc2ccccc2OC)nc2ccccc21	8.4*	7%	?	0%	4	?
COCCn1c(SCC(=O)N2CCCCCC2)nnc1-c1ccco1	-6	17%	27%	-5%	2	22%
COc1ccc(NS(=O)(=O)c2ccc(NC(=O)c3ccc(CN4CCOCC4)cc3)cc2)cc1	8	1.4µM*	15µM*	0%	-16	-9%
CN(C)C(CNC(=O)c1cc2ccccc2oc1=O)c1ccccc1 (centres undefined)	27*	8%	26%	5%	90*	35%
COc1ccc(CC(NC(C)=O)C(=O)N2CCN(C(=O)Nc3ccc(Cl)cc3)CC2)cc1OC (centres undefined)	14*	?	10%	0%	44	1%
CC1Cc2ccccc2N1C(=O)Cn1cc(C(F)(F)F)ccc1=O (centres undefined)	.	.	.	0%	.	.
CCOC(=O)[C@]12CCCC=C1N(Cc1ccccc1)C(=O)[C@H](CC(=O)N1CCCCCC1)C2	.	.	.	-6%	.	.
Cc1ccc(C(Sc2ccccc2)C(Cn2cncn2)C(=O)c2ccccc2)cc1 (centres undefined)	3	?	.	-3%	9	9.3µM*
CC(C)CC(N)c1csc(Nc2cnccn2)n1 (centres undefined)	.	.	.	105%	.	.
COc1ccc2c(c1)C1(Nc3ccccc3-c3nc4ccccc4n31)C(=O)N2C (centres undefined)	-1	3%	6.6µM*	-1%	15	15%
COc1cc(/C=N/Nc2ccc(Cl)c(C(=O)O)c2)ccc1OC(=O)c1ccco1	37*	12%	i	0%	68*	4%[5.75 µM]
CNC(=O)NC(=O)C(OC(=O)Cc1cccc(C(F)(F)F)c1)c1ccccc1 (centres undefined)	-3	18%	37%	-12%	9	32%
COc1ccc(CNS(=O)(=O)c2ccc3c(c2)CC(C)N3C(=O)C2CC2)cc1 (centres undefined)	19	22µM*	-1%	-5%	-3	?
NC(=O)c1ccccc1N/C=C/C(=O)c1ccc(Cl)cc1	52*	-17%	.	12%	49*	161%
CCOc1ccc(CCNC(=O)COC(=O)c2n[nH]c3ccccc23)cc1OCC	.	.	.	-8%	.	.
Cn1cc(Br)c(C(=O)NNC(=O)c2ccc(Br)cc2)n1	35*	-1%	103%	13%[2.32 µM]	+	?
CC1CCc2nc(NC(=O)c3ccc(N4C(=O)CCC4=O)cc3)sc2C1 (centres undefined)	13*	3%	?	14%	35*	9%
Cc1cccc2cc(C#N)c(N3CCN(C)CC3)nc12	0	10µM*	-11%	0%	-7	-1%
SMILES	Cycloheximide cs	HCV inhibitor	Pf growth 48h	AMA1 RON2 block	Shiga inhibitor	Pf growth 96h
Cc1ccc(Sc2c(C(=O)Nc3ccc(F)cc3F)c(C(F)(F)F)nn2C)cc1	-3	-2%	?	25%	-3	?
COc1ccc(/C=c2/sc3n(c2=O)C(c2ccccc2OC)C2=C(N=3)c3ccccc3CC2)cc1O (centres undefined)	1	?	2.1µM*	16%	-21	2.3µM*
O=C(COc1cc2oc(=O)c3c(c2cc1Cl)CCC3)Nc1cccnc1	28*	21%	149%	-4%	21	190%
O=C(Nc1cccc(Cl)c1)Nc1nc(-c2ccccc2)cs1	-1	-20%	0%	3%	17	?
COc1ccc(C)cc1S(=O)(=O)n1c([N+](=O)[O-])cnc1C	-2	12%	33%	-3%	-3	?
CCCNC(=O)[C@@H]1CCCN1C(=O)[C@@H]1Cc2ccccc2CN1	1	9%	1%[0.00184 µM]	3%	-4	19%
O=C(Nc1ccccn1)c1ccc(Cl)s1	62*	4%	112%	-3%	100*	-29%
Cc1cccc(N2CCN(C(=O)CCCn3c(=O)c4cccn4c4cccnc43)CC2)c1C	11	?	?	-2%	17	12µM*
O=C(Nc1sc2c(c1C(=O)O)CCC2)c1ccco1	6	1%	.	10%	32	18%
C/C(=N\NC(=O)c1cc2c(s1)CCC(C)C2)c1ccc[nH]1 (centres undefined)	.	1%	154%	31%	.	191%
CC(Oc1ccc(Br)cc1)C(=O)Nc1ccc(S(=O)(=O)NC2=NCCCCC2)cc1 (centres undefined)	.	-22%	.	13%[11.6 µM]	.	.
Nc1nc(N)c(N=O)c(Nc2cccc(Cl)c2)n1	.	.	.	41%	.	.
CC1(C(=O)NCc2ccco2)Cc2c(-c3cccc(C(N)=O)c3)ccnc2O1 (centres undefined)	.	.	.	-1%	.	.
Cc1cc(Nc2cccc(F)c2)n2nc(C)nc2n1	0	-14%	?	12%	-4	9.3µM*
NC(=O)c1c(NC(=O)c2cccnc2)sc2c1CCCC2	19	?	137%	4%	73*	?
CCCCc1cc(=O)oc2cc(OCC(=O)Nc3ccccn3)ccc12	40*	-4%	81%	-4%	98*	45%
CSCCC(=O)N1CCC(n2nccc2NC(=O)CCCc2ccccc2)CC1	17*	-13%	?	-4%	21	?
CCC1CCCCN1C(=O)CSc1nc2ncccc2[nH]1 (centres undefined)	3	0%	2%	-12%	10	0%
COc1ccc(NC(=O)CCCNC(=O)c2ccc(Cl)cc2)cc1S(=O)(=O)N1CCCCC1	.	?	.	-4%	.	.
COc1cc(/C=C(\CC(=O)O)c2nc3ccccc3s2)cc(OC)c1O	17	-7%	0%	-12%	13	53%
COc1ccccc1OCC(=O)N1CCN(S(=O)(=O)c2ccc(Cl)cc2)CC1	.	14%	?	3%	.	?
CC1(C)COC(c2cc3c(cc2Br)OCO3)OC1	.	-2%	.	6%	.	.

Bioassay records (PubChem BioAssay)
